Several values for one entry are separate records, joined by “and”; a condition that tells them apart may be missing. Equal entries are not always repeated. Among all 6,400 compounds or so, about 610 (9.5%) were called active. What follows is part of a selection rich in actives, with near analogues and random picks from the rest. A number with no mark means an inactive call. Rule as the data show it: active = activity change below about -70%; inconclusive = no clear call, values can overlap the other calls; inactive = above that.
Assay: T. gondii ME49Luc in HeLa cells, luciferase assay, 72 h, no IFN-y (AID 1259421)
Settings: hits give low values, concentration not given here
With CN(C)C(=O)COC(=O)Cc1ccc(OC(=O)c2ccc(N=C(N)N)cc2)cc1 the activity change, negative = inhibition was 0.553%.
O=C(NCCCl)N(CCCl)[NH2+][O-] gave an activity change, negative = inhibition of -12%.
Compound C[C@H](Oc1ccc(S(C)(=O)=O)cc1C(=O)N1CCN(c2ncc(C(F)(F)F)cc2F)CC1)C(F)(F)F has an activity change, negative = inhibition of -27.8%.
In the case of O=C(Nc1ccc(Cl)cc1)Nc1ccc(Cl)c(C(F)(F)F)c1, the activity change, negative = inhibition is reported as -76.9% (active).
For COc1cc(N)c(Cl)cc1C(=O)N[C@@H]1CCN(CCCOc2ccc(F)cc2)C[C@@H]1OC, the activity change, negative = inhibition was 6.27%.
Compound OC[C@@H](O)C(O)[C@@H](O)CO (some centres undefined) has an activity change, negative = inhibition of 8.06%.
Work on NCCCCCC(O)(P(=O)(O)O)P(=O)(O)O yielded an activity change, negative = inhibition of 13%.
In the case of COc1cc(Nc2ncc(F)c(Nc3ccc4c(n3)N(COP(=O)(O)O)C(=O)C(C)(C)O4)n2)cc(OC)c1OC, the activity change, negative = inhibition is reported as -77% (active).
In the case of Cc1cc(O)cc(=O)o1, the activity change, negative = inhibition is reported as 2.59%.
c1ccc(-c2cc3ccccc3[nH]2)cc1 gave an activity change, negative = inhibition of 106%.
C=C1C(=C/C=C2\CCC[C@]3(C)[C@@H]([C@H](C)/C=C/[C@@H](O)C4CC4)CC[C@@H]23)C[C@@H](O)C[C@@H]1O gave an activity change, negative = inhibition of 12.8%.
CCCc1ncc(C(=O)O)s1 gave an activity change, negative = inhibition of 6.47%.
Compound N#C/C(=C\c1ccc(O)c(O)c1)C(=O)OCCc1cccs1 has an activity change, negative = inhibition of 2.66%.
For CCn1cc(-c2ccnc3[nH]c(-c4cccc(CN(C)C)c4)cc23)c(-c2ccc(NC(=O)N(C)C)cc2)n1, the activity change, negative = inhibition was -82.3% (active).
In the case of CCOc1cc2ncc(C#N)c(Nc3ccc(OCc4ccccn4)c(Cl)c3)c2cc1NC(=O)/C=C/CN(C)C, the activity change, negative = inhibition is reported as -78.7% (active).
With Cc1cc2nc3c(=O)[nH]c(=O)nc-3n(CC(O)C(O)C(O)CO)c2cc1C (centres undefined) the activity change, negative = inhibition was 28.7% and -4.94%.
In the case of Cc1[nH]c(C)c(Cl)c(=O)c1Cl, the activity change, negative = inhibition is reported as -1.17% and -3.71%.
Work on COc1cc(N)c(Cl)cc1C(=O)N[C@@H]1CCNCC1OC (some centres undefined) yielded an activity change, negative = inhibition of 8%.
Work on C[C@@H]1C(=O)O[C@H]2CC34[C@H]5C[C@@H](C(C)(C)C)[C@]36[C@@H](OC(=O)[C@@H]6O)O[C@@]4(C(=O)O5)[C@]21O (some centres undefined) yielded an activity change, negative = inhibition of 5.52%.
With c1cc2c(cc1C1CCCCC1)c1c3n2CCNC3CCC1 (centres undefined) the activity change, negative = inhibition was 23.6% and 27.3%.
In the case of Clc1ccc(COC(Cn2ccnc2)c2ccc(Cl)cc2Cl)c(Cl)c1 (centres undefined), the activity change, negative = inhibition is reported as -91.6% (active).
With NCCCCCc1cnc[nH]1 the activity change, negative = inhibition was 11%.
O=S(=O)(O)c1ccc(O)cc1 gave an activity change, negative = inhibition of 0.395%.
CO/N=C(\C(=O)N[C@@H]1C(=O)N2C(C(=O)O)=C(C[n+]3ccn4ncccc43)CS[C@H]12)c1nsc(N)n1 gave an activity change, negative = inhibition of 12%.
With CCN(CC)c1ccc(C(=C2C=CC(=[N+](CC)CC)C=C2)c2ccccc2)cc1 the activity change, negative = inhibition was -79.9% (active).
In the case of COc1ccccc1OC(=O)CNC(=O)Cc1ccc(C(=O)c2ccc(C)cc2)n1C, the activity change, negative = inhibition is reported as 15.7%.
For NC(Cc1ccccn1)c1ccccc1 (centres undefined), the activity change, negative = inhibition was 13%.
In the case of CCCNC(C)C(=O)Nc1c(C)csc1C(=O)OC (centres undefined), the activity change, negative = inhibition is reported as 20%.
Nc1cc2ncnc(Nc3cccc(Br)c3)c2cc1N showed an activity change, negative = inhibition of 4.16%.
Work on COC(=O)Nc1nc2ccc(C(=O)c3ccc(F)cc3)cc2[nH]1 yielded an activity change, negative = inhibition of -64.8%.
CC1CC2C3CC(F)C4=CC(=O)C=CC4(C)C3(F)C(O)CC2(C)C1(CC(=O)CO)C(=O)SCF (centres undefined) showed an activity change, negative = inhibition of -4.39%.
In the case of CCO[C@H]1OC(=O)C[C@@H]1NC(=O)[C@@H]1CCCN1C(=O)[C@@H](NC(=O)c1ccc(N)c(Cl)c1)C(C)(C)C, the activity change, negative = inhibition is reported as 3.07%.
Compound Cc1oc2nc3c(c(NC(=O)CN4CCCC4=O)c2c1C)CCCC3 has an activity change, negative = inhibition of 1.4%.
In the case of O=C(O)/C=C/c1ccc(-c2ccc(O)c(C34CC5CC(CC(C5)C3)C4)c2)cc1, the activity change, negative = inhibition is reported as -96.6% (active).
With C=CCOC(Cn1ccnc1)c1ccc(Cl)cc1Cl (centres undefined) the activity change, negative = inhibition was 26.1% and 17.1%.
With Cc1ccc(-c2nn(C(C)(C)C)c3ncnc(N)c23)cc1 the activity change, negative = inhibition was -88.2% (active) and -83% (active).
Compound CN(Cc1ccccc1)Cc1ccccc1 has an activity change, negative = inhibition of 16.3%.
For CC[C@@]1(O)C(=O)OCc2c1cc1n(c2=O)Cc2cc3cc(O)ccc3nc2-1, the activity change, negative = inhibition was -73.3% (active) and -92.8% (active).
For N[C@@H](CC(=O)Nc1ccc(Oc2cc(F)c(F)cc2Br)cc1)C(=O)O, the activity change, negative = inhibition was 7.4%.
Compound CCn1c2ccccc2c2cc(Nc3ccnc(NCCCN4CCOCC4)n3)ccc21 has an activity change, negative = inhibition of -53.7%.
Work on CC(=O)O[C@H]1CC[C@@]2(C)C(C[C@@H](OC(C)=O)[C@]3(C)C2CC[C@@]2(C)[C@H](c4ccoc4)OC(=O)[C@H]4O[C@]423)C1(C)C (some centres undefined) yielded an activity change, negative = inhibition of -27.9%.
For Cc1ccc([N+](=O)[O-])cc1S(=O)(=O)N(C)C, the activity change, negative = inhibition was 16.2% and 6.9%.
In the case of NS(=O)(=O)c1cccc2c1c([N+](=O)[O-])cc1[nH]c(=O)c(=O)[nH]c12, the activity change, negative = inhibition is reported as 4.26% and 1.99% and 17.2%.
Cc1cc(Oc2ccc3nc(COc4ccc(CC5SC(=O)NC5=O)cc4)n(C)c3c2)cc(C)c1N (centres undefined) gave an activity change, negative = inhibition of 12.3%.
For CCCCCCCCCCCCCCCCCCCCCC(=O)O, the activity change, negative = inhibition was -1.78%.
CN1CC(C(=O)NC2(C)OC3(O)C4CCCN4C(=O)C(Cc4ccccc4)N3C2=O)CC2c3cccc4[nH]cc(c34)CC21 (centres undefined) gave an activity change, negative = inhibition of -10.4%.
With CCCCOC(=O)c1cc2c(cn1)[nH]c1ccccc12 the activity change, negative = inhibition was 42.7% and 253%.
In the case of Cc1ccc(/C=C2/CNC/C(=C\c3ccc(C)cc3)C2=O)cc1, the activity change, negative = inhibition is reported as -85.7% (active).
In the case of C[C@H](O[C@H]1OCCN(Cc2n[nH]c(=O)[nH]2)[C@H]1c1ccc(F)cc1)c1cc(C(F)(F)F)cc(C(F)(F)F)c1, the activity change, negative = inhibition is reported as 3.24%.
In the case of COc1ccc2oc(-c3ccccc3OC)cc(=O)c2c1, the activity change, negative = inhibition is reported as 44.1%.
Work on Cc1ccccc1C(=O)Nc1ccc(C(=O)N2CCCC(O)c3cc(Cl)ccc32)c(C)c1 (centres undefined) yielded an activity change, negative = inhibition of 7.82%.
O=C(O)c1cc(N=Nc2ccc(O)c(C(=O)O)c2)ccc1O gave an activity change, negative = inhibition of 7.94%.
For CC1CNc2c(cccc2S(=O)(=O)N[C@@H](CCCN=C(N)N)C(=O)N2CC[C@@H](C)C[C@@H]2C(=O)O)C1 (some centres undefined), the activity change, negative = inhibition was 9.02%.
Compound CC[C@@H]1OC(=O)C[C@@H](O)[C@H](C)[C@@H](O[C@@H]2O[C@H](C)[C@@H](O)[C@H](N(C)C)[C@H]2O)[C@@H](CCN2C[C@H](C)C[C@H](C)C2)C[C@@H](C)C(=O)/C=C/C(C)=C\[C@@H]1CO[C@@H]1O[C@H](C)[C@@H](O)[C@@H](OC)[C@H]1OC has an activity change, negative = inhibition of 17.5%.

From PubChem BioAssay AID1259421 (Broad Institute, 2018)
